# Reference: PubChem BioAssay AID360 (National Center for Advancing Translational Sciences (NCATS), 2006)
# The campaign covered roughly 48,000 compounds. About 550 (1.1%) were called active. Another 4% or so got no clear call; they are omitted. Rule as the data show it: active = potency below about 15 µM; inconclusive = mostly about 16 µM to 33 µM; inactive = weaker than that. This excerpt belongs to a sample that is enriched for actives.
# Target: Lysosomal acid glucosylceramidase (Homo sapiens) (UniProt P04062)
# Sequence (P04062 whole entry, looked up): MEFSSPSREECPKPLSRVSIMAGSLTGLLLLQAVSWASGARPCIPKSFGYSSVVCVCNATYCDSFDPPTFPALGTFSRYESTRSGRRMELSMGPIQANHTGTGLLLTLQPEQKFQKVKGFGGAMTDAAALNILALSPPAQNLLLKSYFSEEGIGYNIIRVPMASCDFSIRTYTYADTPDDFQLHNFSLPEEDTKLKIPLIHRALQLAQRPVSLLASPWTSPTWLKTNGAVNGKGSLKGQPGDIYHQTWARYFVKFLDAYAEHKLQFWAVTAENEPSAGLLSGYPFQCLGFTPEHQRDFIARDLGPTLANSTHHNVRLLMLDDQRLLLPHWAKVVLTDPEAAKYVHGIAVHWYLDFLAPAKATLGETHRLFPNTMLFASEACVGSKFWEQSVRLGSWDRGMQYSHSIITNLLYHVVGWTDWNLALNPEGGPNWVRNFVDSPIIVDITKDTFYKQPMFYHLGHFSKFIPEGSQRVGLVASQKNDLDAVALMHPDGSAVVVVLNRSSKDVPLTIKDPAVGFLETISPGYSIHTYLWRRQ
# Assay: Glucocerebrosidase;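 also: the screen sought inhibitors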
# Settings: purified enzyme, resorufin glucoside fluorescence (screen aimed at inhibitors), 20 min
# Source text: NCGC Assay Overview: Beta-glucocerebrosidase catalyzes the hydrolysis of beta-glucocerebroside to glucose and ceramide. The inherited deficiency of beta-glucocerebrosidase results in Gaucher disease, which is characterized by a wide variety of symptoms including hepatosplenomegaly, anemia, thrombocytopenia, bony lesions and bone marrow infiltration with characteristic storage cells, known as Gaucher cells. There are also forms of the disorder affecting the central nervous system. Patients with the same genotypes can manifest with diverse clinical presentations and it is believed that improper folding and trafficking of beta-glucocerbrosidase may contribute to the phenotypes observed. Low molecular weight molecules, acting as chaperones, may potentially restore trafficking of misfolded beta-glucocerebrosidase from the endoplasmic reticulum to the lysosomes, thereby enhancing functional lysosomal beta-glucocerebrosidase activity. Using normal beta-glucocerebrosidase, an assay was developed to screen for small molecule inhibitors that could potentially act as molecular chaperones on the mutant forms [developed with NIH investigator Dr. Ellen Sidransky's laboratory]. Two pro-fluorescent substrates were chosen for two screens against a small molecule library. One beta-glucocerebrosidase assay used Resorufin beta-D-Glucopyranoside (Marker Gene Technology Inc.), generating a red fluorescent product. The second assay used Fluorescein di-beta-D-Glucopyranoside, generating a blue fluorescent product. […] The IC50 values of Conduritol B Epoxide, a known glucocerebrosidase inhibitor, were determined to be 87.5 uM and 117 uM, respectively. The use of two difference pro-fluorescent substrates in the screens helped to eliminate false positives. All compounds were screened in a titration series resulting in AC50s (e.g., IC50s or EC50s).
# NCGC Assay Protocol Summary: Both enzyme and substrate were diluted in buffer composed of 50mM citric acid/KH2PO4, 10mM sodium taurocholate and 0.01% tween-20 at pH 5.9. The final concentration of the enzyme was 0.2 nM in both assays. The compound library was titrated in 7 to 15 concentrations for the primary screens with a final concentration ranging from 0.6 nM to 50 uM. This particular assay protocol is for the "red" substrate, and it was performed in 1536-well plate format as follows: Red fluorescence substrate assay: 2 uL enzyme 23 nL compound 1 uL substrate (final concentration of 30 uM) Incubate at room temperature (RT) for 20 minutes Read the plate in Viewlux plate reader (Ex=548(7) and Em=600(10)).
# Potency is read from the fitted curve at half-maximal effect.
row,SMILES,Potency
1,CCOC(=O)c1sc(N(Cc2ccccc2)C(=O)CN2C(=O)CN(C)C2=O)nc1C,> 76.9 µM (inactive)
2,Cc1cc(C)c2c(n1)nn1c(N3CCOCC3)cc(C)nc21,> 76.9 µM (inactive)
3,CCOc1nc(-c2ccc(OC)cc2)ccc1-c1noc(-c2cc(OC)c(OC)c(OC)c2)n1,6.96 µM (active)
4,CCC(c1nnnn1Cc1ccco1)N(CCc1ccccc1)Cc1cc2ccc(OC)cc2[nH]c1=O (stereo unspecified),14.2 µM (active)
5,O=S(=O)(c1cccc(S(=O)(=O)N2CCC(n3nnc4ccccc43)CC2)c1)N1CCCCC1,10.5 µM (active)
6,Cc1ccc(NC(=O)Cn2nc(C)c3ccccc3c2=O)c(C)c1,> 76.9 µM (inactive)
7,COc1ccc(CC(=O)Nc2ccc3c(c2)CCC3)cc1S(=O)(=O)N1CCOCC1,> 76.9 µM (inactive)
8,O=C(NCc1ccc(Cl)cc1)c1cc2c(nc3sccn32)s1,8.26 µM (active)
9,Cc1ccc(C2(c3ccc(C)cc3)NC(=O)N(Cc3c(C)noc3C)C2=O)cc1,> 76.9 µM (inactive)
10,COC(=O)c1c(NC(=O)CSc2nc3c(c(=O)n(C)c(=O)n3C)n2C(C)C)sc(C)c1C,> 76.9 µM (inactive)
11,O=C(COc1ccc(F)cc1)N(CC1=CCS(=O)(=O)C1)c1ccccc1,> 76.9 µM (inactive)
12,COc1cccc(NC(=O)CN(C)S(=O)(=O)c2ccc(C)cc2)c1,> 76.9 µM (inactive)
13,CCn1nnc(NC(=O)c2cc(Cl)c(OC)c(Cl)c2)n1,> 76.9 µM (inactive)
14,Cn1c(=O)n(C)c(=O)n(CC(=O)N2CCCCC2)c1=O,> 76.9 µM (inactive)
15,O=C(Cn1c(=O)sc2ccccc21)Nc1ccc2c(c1)OCCO2,> 76.9 µM (inactive)
16,Cc1ccc(S(=O)(=O)N2CCC(C(=O)N[C@@H](C)C(=O)NCc3ccccc3)CC2)cc1,> 76.9 µM (inactive)
17,CSc1cccc(NC(=O)C2CCCN2S(=O)(=O)c2ccc3c(c2)CCC(=O)N3)c1 (stereo unspecified),10.1 µM (active)
18,O=C(Nc1cccc(NC(=O)N2CCN(c3ccccc3)CC2)c1)N1CCN(c2ccccc2)CC1,> 76.9 µM (inactive)
19,CC(NC(=O)c1cc(-c2ccccc2)on1)c1ccccc1 (stereo unspecified),> 76.9 µM (inactive)
20,O=C(OCc1nnc(-c2ccccc2)o1)c1ccc2c(c1)C(=O)N(CCc1ccccc1)C2=O,> 76.9 µM (inactive)
21,O=c1cc(Cn2nnc(-c3ccc(Cl)cc3)n2)nc2sccn12,> 76.9 µM (inactive)
22,COC(=O)c1cc(NC(=O)CN2CCC(C(N)=O)(N3CCCCC3)CC2)cc(C(=O)OC)c1,> 76.9 µM (inactive)
23,COc1ccc(C(CNC(=O)c2cccnc2SC)N2CCOCC2)cc1 (stereo unspecified),15 µM (active)
24,Fc1ccc(OCc2nn3c(Cn4nnc5ccccc54)nnc3s2)cc1,> 76.9 µM (inactive)
25,O=c1[nH]nc(Cc2ccccn2)c2ccccc12,> 76.9 µM (inactive)
26,CN(Cc1ccccc1)Cc1ccccc1F,> 76.9 µM (inactive)
